The results in this text go back to PubChem BioAssay (NCI).

Structures are written as SMILES. This is part of a sample that, as a whole, favours compounds with a hit. Of some 79,000 tested, about 15% had one in any assay. A number with no mark means an inactive call. Activity calls are given as the source filed them. Cut-off read from the data, not from the text of the source: active = growth inhibition above about 70%; inactive = the rest.

The assay can be described thus: NCI Yeast Anticancer Drug Screen. Data for the bub3 strain (AID 167). The note with it: S. cerevisiae bub3 mutant strain, hits give high values. How it is done: Growth inhibition of yeast strains with defined genetic alterations is measured as a screen for potential anti-cancer activity. Selected strains with alterations in DNA damage repair or cell cycle control were exposed to compounds and growth inhibition was measured relative to vehicle treated controls. The strain used in this assay is bub3

Where [1] appears, read: at 5.0 µM (retest, dose inferred, filed as 0.5).
[2] abbreviates: at 50.0 µM (retest, dose inferred, filed as 5.0).

Consider `NC(N)=N/N=C\c1c2ccccc2cc2ccccc12`, for which the growth inhibition was -43% (at 1.2 µM); -55% (at 3.7 µM); 3% under setting [1]; -59% (at 11.0 µM); -44% (at 33.0 µM); 14% under setting [2]. Besides, the growth inhibition runs as follows: (at 50.0 µM) 21%; (at 100.0 µM) 75% (active).

Turning to `O=c1ssc2ncccc12`, the growth inhibition was 2% (at 1.2 µM); 4% (at 3.7 µM); 23% under setting [1]; 36% (at 11.0 µM); 87% (active) (at 33.0 µM); 97% (active) under setting [2]. Also, the growth inhibition (at 50.0 µM) was 93.2% (active) and the growth inhibition (at 100.0 µM) was 98% (active).

For the compound `CCCN(CCC)CC(O)c1cc(-c2ccc(Cl)cc2)nc2c(C)c(Cl)ccc12` (stereo not given), the growth inhibition runs as follows: (at 1.2 µM) -5%; (at 3.7 µM) -6%; under setting [1], 6%; (at 11.0 µM) 99% (active); (at 33.0 µM) 97% (active); under setting [2], 96% (active). For the same compound, the growth inhibition is 97.4% (active) (at 50.0 µM) and 94% (active) (at 100.0 µM).

Regarding `CC1(C)C(=O)OC(n2cc(F)c(=O)[nH]c2=O)C1=O` (stereo not given), the growth inhibition is 19% (at 1.2 µM); 21% (at 3.7 µM); 45% under setting [1]; 19% (at 11.0 µM); 37% (at 33.0 µM); 62% under setting [2]. In addition, the growth inhibition was 27.1% (at 50.0 µM) and 39% (at 100.0 µM).

Take `CN1c2ccc(Cl)cc2C(=O)NC1c1ccc([N+](=O)[O-])s1` (stereo not given): the growth inhibition (at 1.2 µM) was 0%; the growth inhibition (at 3.7 µM) is 2%; the growth inhibition under setting [1] is -1%; the growth inhibition (at 11.0 µM) is 11%; the growth inhibition (at 33.0 µM) is 93% (active); the growth inhibition under setting [2] is 97% (active). Besides, the growth inhibition is, setting by setting: (at 50.0 µM) 92.4% (active); (at 100.0 µM) 97% (active).
